# PTK2B oligo ant = antagonists of human Pyk2 oligomerization; 0.83% of 99,000 active; Q14289; AID 1347419; z-score (the deposit names both 25 µM and 10 µM); Q293 cells, Pyk2 FERM NanoBiT luminescence; stronger effect = lower value;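 active = Z-score of -3 or lower, scaled per plate to the spread of control and sample wells; inactive = z-score above -3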;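 also: negative z-score means lost luminescence so less FERM oligomerization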
# CYP2C9 act = activators of human CYP2C9; P11712; recombinant CYP2C9, luciferin-H conversion, luminescence; stronger effect = higher value; factor 1 = untreated enzyme, 0 = blocked; activation factor at 5 µM; 1.4% of 96,000 active; AID 1024;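 active = activation factor of 2 or more for CYP2C9 at a 5 µM dose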;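 also: 0 = sulfaphenazole-blocked wells and 1 = vehicle-only wells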
# CYP2C19 activ = cytochrome P450 2C19 (human) activation | activation factor at 5 µM | AID 1025 | P33261 | 96,000 tested, under 10 active | recombinant CYP2C19, luciferin-H EGE luminescence; stronger effect = higher value; 0 = fully inhibited enzyme, 1 = untreated enzyme;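 active = activation factor of at least 2 at 5 µM in the primary screen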;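 also: 0 = wells with 2.5 mM tranylcypromine and 1 = vehicle-only wells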
# CYP2C9 inh = human CYP2C9 inhibition | P11712 | CYP2C9 Supersomes, luciferin-H conversion, luminescence | inhibition, % at 5 µM | 20% of 96,000 active;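 active = blocking of liver enzyme CYP2C9 beyond about 50% at 5 µM, limit read from the data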
# CYP2C19 inhib = blocks human cytochrome P450 2C19 | P33261 | CYP2C19 Supersomes, luciferin-H EGE luminescence, 30 min | inhibition, % at 5 µM | 21% of 96,000 active;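 active = CYP2C19 inhibition above a set limit at 5 µM in the primary screen, cut at about 50% in these data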;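 also: plate controls were negative control wells for no effect and 2.5 mM tranylcypromine positive control for full effect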
# Active calls of the source: *; nt = no result given. Only some compounds are listed: those with a hit (about 28% of all), similar ones and a draw of the others.
SMILES,PTK2B oligo ant,CYP2C9 act,CYP2C19 activ,CYP2C9 inh,CYP2C19 inhib
O=C1Nc2ccc(S(=O)(=O)N3CCCC3C(=O)O)c3cccc1c23 (stereo not drawn),nt,1,1,-3.4,-0.8
CCC(C)(C)n1nnnc1C(c1cccnc1)N1CCCc2ccccc21 (stereo not drawn),-1.09,0.7,0.7,34.7,32.7
CCOC(=O)N1CCN(S(=O)(=O)c2ccc(C)c(C)c2)CC1,0.09,1.6,0.6,-63.1,40.7
Cc1ccc(CNc2nc(C)nc3sc4c(c23)CCC4)cc1,0.47,0.6,0.9,42.8,9.3
Cc1ccc(S(=O)(=O)N2CCN(Cc3cc(C(C)C)ccc3O)CC2)cc1,-1.45,0.5,0.7,51.4*,27.7
CCS(=O)(=O)N1Cc2ccccc2CC1C(=O)N1CCN(c2ccccc2)CC1 (stereo not drawn),0.21,1.2,0.7,-18.3,32.3
CCc1nc2ccccc2n1Cc1cc(=O)n2cc(C)ccc2n1,-0.17,0.6,0.8,35.9,16.5
Cn1ncc(Cl)c1C(=O)Nc1ccncc1,0.65,nt,nt,nt,nt
CCc1c(C#N)c(SCCC(=O)Nc2cccc(OC)c2)nc2c1C(=O)CC(C)(C)C2,-2.35,0,0,98.4*,97.9*
CCOC(=O)c1c(NC(=O)COC)sc2c1CCCC2,0.25,0.4,0.8,58.2*,16.2
O=C1C(NS(=O)(=O)c2cccs2)=C(N2CCN(c3cccc(C(F)(F)F)c3)CC2)C(=O)c2ccccc21,-0.7,0.5,0.7,52.4*,30.6
CC(C)=CC(=O)Nc1ccc(Br)cc1,0.25,0.3,0.8,73.2*,23.0
CC(C)Sc1nc2ccccc2n1CC(N)=O,1.07,1.1,1,-12.3,-2.9
CCCCCCOC(=O)Cc1c(C)nc(-c2ccccc2)[nH]c1=O,2.25,1,0.8,-1.6,22.2
CCOC(=O)CSc1nc2cc(C(=O)N3CCC(C(N)=O)CC3)ccc2c(=O)n1-c1ccccc1,0.41,0.4,0.7,58.6*,25.6
Cc1occc1C(=O)NNC(=O)Cc1ccccc1,0.79,0.7,0.9,25.5,12.1
O=C(c1cccs1)N1CCn2c1nc1ccccc12,-0.41,1.1,1,-11.8,4.5
O=C(c1ccco1)N1CCN(C(=O)C2CCCO2)CC1 (stereo not drawn),0.8,nt,nt,nt,nt
CCc1c(C)nc(SCC(N)=O)c(C#N)c1C,0.89,0.9,0.9,9.4,10.9
CN1CCN(C(=O)C2CCCCC2C(=O)O)CC1 (stereo not drawn),nt,1.1,1,-14.6,-1.1
COCCn1c(SCC(=O)c2cccc(OC)c2)nnc1-c1ccco1,1.75,0.7,0.7,26.1,31.1
C/C(=C\c1ccccc1)C(=O)n1nnc2ccccc21,0.45,1,0.7,3.9,28.2
O=C(Nc1ccc2c(c1)OCO2)c1cnn2cccnc12,0.44,0.9,0.9,9.4,9.3
CCOC(=O)Nc1cc(OC)c(OC)cc1Cc1nccc2cc(OC)c(OC)cc12,-0.27,0.4,0.2,62.0*,85.0*
O=C(CN1c2cccc3cccc(c23)S1(=O)=O)NCc1ccc2c(c1)OCO2,-0.81,4.1*,0.2,-313.8,81.3*
SMILES,PTK2B oligo ant,CYP2C9 act,CYP2C19 activ,CYP2C9 inh,CYP2C19 inhib
CC(=O)n1nc(-c2cccc(C)c2)nc1SCC(=O)Nc1ccccc1,0.62,0.4,0.4,60.6*,55.2*
COC(=O)C1=C(C)N(C2CCCCC2)C(=O)C1,-0.28,1,0.4,1.0,55.4*
CC(C)C1Cc2c(sc3c2c(=O)n(Cc2ccccc2)c2nncn32)CO1 (stereo not drawn),-0.09,1.2,1.1,-18.9,-10.9
Cc1cn(C2CC3OCC3O2)c(=O)[nH]c1=O (stereo not drawn),0.11,1,1,2.6,-0.9
O=C(O)CCC(=O)OCC1CCCO1 (stereo not drawn),-0.01,1,1,3.2,0.2
CC(=O)NS(=O)(=O)c1ccc(NC(=O)c2ccc(Br)o2)cc1,1.62,1.1,1,-11.3,-2.0
Cc1cc(C(F)(F)F)nc(SCC(=O)Nc2cc(C)on2)n1,-0.75,1,0.5,-0.1,51.6*
Cc1ccc(OCCSc2ncnc3sc(C)c(C)c23)cc1C,1.08,1,0.9,4.3,11.3
Clc1cccc(CNc2nnnn2-c2ccccc2)c1,-1.31,0.8,0.9,23.0,11.8
CCOC(=O)c1ccc(NC(=O)CCc2nc(-c3ccccc3Cl)no2)cc1,-0.64,0,0.8,95.6*,24.7
COc1ccc(S(=O)(=O)Cc2ccc(C(=O)N3CCN(Cc4ccccc4)CC3)o2)cc1,nt,0.1,0.7,87.4*,31.9
COCCNC(=O)c1onc(CSc2ccccc2)c1C(=O)O,nt,0.7,0.8,34.5,24.9
Cc1nnsc1SC(C)C(=O)O (stereo not drawn),-0.01,1,1,-0.9,-0.7
O=C(NC(c1ccccc1)c1ccccc1)C1CCCN(S(=O)(=O)c2cnc[nH]2)C1 (stereo not drawn),nt,0.2,0.7,76.4*,31.0
O=C1CC(SCCO)C(=O)N1c1ccc(Oc2ccccc2)cc1 (stereo not drawn),1.33,1,0.8,3.6,24.2
CC(C)(C)C(=O)CSc1nccc(=O)[nH]1,0.02,1,1,0.1,-4.2
Cc1csc(SCC(=O)Nc2cccc(S(=O)(=O)N3CCCC3)c2)n1,1.18,0.2,0.2,78.2*,81.1*
COc1ccc(CNc2cc([N+](=O)[O-])ccc2OC)cc1,-1.71,0.3,0.5,74.7*,52.4*
O=C(Cn1nc(Cc2cccnc2)c2ccccc2c1=O)N1CCN(C(=O)c2ccco2)CC1,nt,0.5,0.9,49.5,8.1
C=CCN(C(=O)CSc1nc2[nH]ncc2c(=O)n1-c1ccccc1OC)c1ccccc1,-1.25,nt,nt,nt,nt
O=C(CN1CCc2ccccc2C1)Nc1ccc(Br)cc1,1.7,0.6,0.1,42.3,89.6*
COc1cccc(OCCCCCCN2CCOCC2)c1,-0.51,0.7,0.5,29.1,53.7*
CCN(CC)C(=O)CN(c1ccc(Cl)cc1)S(=O)(=O)c1ccccc1,-0.7,0.9,0.3,6.7,68.0*
COc1cc(NS(=O)(=O)c2ccc(C)cc2C)cc(OC)c1OC,-0.56,0.3,0.5,67.0*,47.6
O=C(Nc1nc(N2C(=O)c3ccccc3C2=O)n(-c2ccccc2)n1)c1ccc(Cl)cc1,-0.53,0.8,0.9,15.1,12.3
O=S(Cc1ccc(Br)cc1)Cc1nnc(SCc2ccc(Cl)cc2)n1-c1ccccc1 (stereo not drawn),-0.94,0.5,0.6,52.2*,37.2
Cc1ccc(S(=O)(=O)n2cc(-c3ccccc3)c(N)n2)cc1,0.03,0.1,0.5,89.8*,52.2*
Cc1nnc(SCC(=O)c2cc(C)n(-c3ccc4c(c3)OCO4)c2C)s1,0.77,0.2,0,82.7*,97.2*
COC(=O)c1cc2ccccc2c(-c2c(OC)c(C(=O)OC)cc3ccccc23)c1OC,-2.59,0.2,0.5,81.1*,54.0*

# Bioassay records: PubChem, Sanford-Burnham Center for Chemical Genomics
